According to PubChem BioAssay (Tox21):
Results filed as inconclusive are left out. Activity calls are given as the source filed them. Unless noted, the call rests on the fitted dose curve; in most records, active means well fitted curve in the direction sought with a large enough effect in the repeat runs; inconclusive means weak or mixed curves; inactive means flat fitted curve, though single readings scatter.

Experiments:
[1] = qHTS assay to test for compound auto fluorescence at 460 nm (blue) in HEK293 cell free culture (AID 720681)
Summary of the method: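 Test compounds were pinned into cell-free culture medium (DMEM with 10% FBS) and fluorescence was read directly at Ex/Em 405/460 nm. Signals were expressed as fluorescence equivalents of triamterene, with DMSO vehicle as control.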

[2] = qHTS assay to test for compound auto fluorescence at 535 nm (green) in HEK293 cell free culture (AID 720682)
Summary of the method: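 Steps: dispense DMEM/10% FBS into empty wells; pin in compound or DMSO; measure fluorescence at 485/535 nm. Values are fluorescein equivalents.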

[3] = qHTS assay to test for compound auto fluorescence at 590 nm (red) in HEK293 cell free culture (AID 720683)
Summary of the method: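 Tox21 10K library compounds were pinned into cell-free DMEM with 10% FBS and fluorescence was read at excitation 540 nm. Activity is expressed as Rose Bengal sodium equivalency.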

[4] = qHTS assay to test for compound auto fluorescence at 590 nm (red) in HepG2 cell free culture (AID 720684)
Summary of the method: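 Readout: intrinsic compound fluorescence at 590 nm emission after 540 nm excitation, scaled to Rose Bengal sodium. Matrix was cell-free MEM with 10% FBS; DMSO vehicle wells served as control.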

[5] = qHTS assay to test for compound auto fluorescence at 460 nm (blue) in HepG2 cell free culture (AID 720685)
Summary of the method: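 Cell-free plates of MEM plus 10% FBS received 23 nL compound or DMSO vehicle; blue-channel (405/460 nm) intensity scored against triamterene as reference fluorophore.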

[6] = qHTS assay to test for compound auto fluorescence at 535 nm (green) in HepG2 cell free culture (AID 720686)
[7] = molecular target: Glucocorticoid receptor (Homo sapiens) (UniProt P04150); test: qHTS assay to identify small molecule agonists of the glucocorticoid receptor (GR) signaling pathway (AID 720691; active means well fitted activation curve with a large enough effect in the signal ratio in the repeat runs, not every such curve was filed as active; the % refers to the signal ratio)
Glucocorticoid receptor (Homo sapiens), sequence (P04150 whole entry, looked up): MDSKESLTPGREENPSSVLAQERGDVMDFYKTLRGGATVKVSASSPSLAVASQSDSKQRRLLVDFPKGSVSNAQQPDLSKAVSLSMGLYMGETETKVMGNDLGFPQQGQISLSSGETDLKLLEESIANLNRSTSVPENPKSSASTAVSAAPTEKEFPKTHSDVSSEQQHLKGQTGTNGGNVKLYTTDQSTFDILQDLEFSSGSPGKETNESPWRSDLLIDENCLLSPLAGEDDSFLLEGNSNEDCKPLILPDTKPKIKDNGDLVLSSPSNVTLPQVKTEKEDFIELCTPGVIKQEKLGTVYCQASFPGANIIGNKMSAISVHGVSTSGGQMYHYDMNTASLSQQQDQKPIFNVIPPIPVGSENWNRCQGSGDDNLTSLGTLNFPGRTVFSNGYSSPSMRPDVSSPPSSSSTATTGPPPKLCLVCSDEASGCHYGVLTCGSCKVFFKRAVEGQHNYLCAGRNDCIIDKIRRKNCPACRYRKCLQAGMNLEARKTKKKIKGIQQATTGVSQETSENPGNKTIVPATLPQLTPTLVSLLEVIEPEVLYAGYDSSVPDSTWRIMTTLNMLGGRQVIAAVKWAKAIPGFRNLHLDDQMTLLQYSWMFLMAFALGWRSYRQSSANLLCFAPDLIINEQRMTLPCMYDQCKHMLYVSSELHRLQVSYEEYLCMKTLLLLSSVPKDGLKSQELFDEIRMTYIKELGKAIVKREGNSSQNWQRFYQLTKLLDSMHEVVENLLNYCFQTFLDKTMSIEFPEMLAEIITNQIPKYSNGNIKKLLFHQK
Summary of the method: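 Cells: GR-bla HeLa, endogenous GR with stably integrated GRE-beta-lactamase reporter. Treatment 18 h, 37 C, compounds delivered in DMSO. Detection via LiveBLAzer B/G FRET substrate, 2 h RT, fluorescence intensity.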

[8] = molecular target: Glucocorticoid receptor (Homo sapiens) (UniProt P04150); test: qHTS assay to identify small molecule antagonists of the glucocorticoid receptor (GR) signaling pathway (AID 720692; active means well fitted inhibition curve with a large enough effect in the signal ratio in the repeat runs, not every such curve was filed as active; the % refers to the signal ratio)
Summary of the method: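 Quantitative HTS in antagonist format: HeLa cells expressing endogenous GR and a stably integrated GRE-bla reporter, stimulated with 5 nM dexamethasone (final) alongside test compounds for 18 h.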

[9] = qHTS assay to test for compound auto fluorescence at 460 nm (blue) in HepG2 cells (AID 720687)
Summary of the method: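 Cells (2,000/well in MEM with 10% FBS) attached overnight at 37 C, then were exposed to compound or DMSO for 1 hr at 37 C, 5% CO2. Fluorescence read at Ex/Em 405/460 nm, expressed as triamterene-equivalent signal.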

Measured: Potency

CCCC1CCCC(=O)O1 (stereo not given)
not listed: [9]
inactive: all other assays above

O=Cc1ccc([N+](=O)[O-])cc1
inactive: all assays above

CCC(C)CCCC(C)(C)O (stereo not given)
inactive: all assays above

COc1ccc(/C=C/c2cc(OC)cc(=O)o2)cc1
inactive: [2] | [3] | [4] | [5] | [6]

CCCCC(CC)COCCC#N (stereo not given)
inactive: all assays above

CC(=O)Nc1ccn(C2COC(COC(=O)c3ccccc3)O2)c(=O)n1 (stereo not given)
not listed: [1] | [7] | [8]
inactive: all other assays above

CC(C)CCCCCCCOC(=O)c1ccc(C(=O)OCCCCCCCC(C)C)c(C(=O)OCCCCCCCC(C)C)c1
not listed: [9]
inactive: all other assays above

CC(=O)CC/C=C(\C)CC/C=C(\C)CC/C=C(\C)CCC=C(C)C
not listed: [7] | [8]
inactive: all other assays above

CCCCCCCCCCCCSC#N
not listed: [8]
inactive: all other assays above

CCC[Si](OC)(OC)OC
inactive: all assays above

COc1ccc(CN(CCN(C)C)c2ncccn2)cc1
not listed: [1]
inactive: all other assays above

Oc1ccc(CCNCCCCCCNCCc2ccccc2)cc1O
not listed: [1] | [7] | [8]
inactive: all other assays above

O=[N+]([O-])c1ccccc1CCO
not listed: [8]
inactive: all other assays above

N#Cc1ccc(CC(=O)c2cccc(C(F)(F)F)c2)cc1
inactive: all assays above

O=C(O)c1cccnc1Nc1cccc(C(F)(F)F)c1
not listed: [9]
inactive: all other assays above

CC(O)C(C)O (stereo not given)
inactive: all assays above

OCCc1ccncc1
inactive: all assays above

O=C1OC(=O)C2CC=CCC12 (stereo not given)
inactive: all assays above

CC1(C)CC(=O)CC(C)(C)N1
inactive: all assays above

CCCCCC1CCC(=O)O1 (stereo not given)
inactive: all assays above

NC(=O)c1ccccc1
inactive: all assays above

O=C(Cl)c1ccc(F)c(Cl)c1
not listed: [7] | [8]
inactive: all other assays above

C=CCCC
not listed: [1]
inactive: all other assays above

O=C(OC1C[C@H]2CC[C@@H](C1)[N+]21CCCC1)C(O)(c1ccccc1)c1ccccc1 (stereo not given in full)
inactive: [2] | [3] | [4] | [5] | [6]

CC(=O)Nc1ccccc1O
inactive: [2] | [3] | [4] | [5] | [6]

CO[C@@H]1COCC[C@@H]1N[C@@H]1CC[C@@](C(=O)N2CCc3ncc(C(F)(F)F)cc3C2)(C(C)C)C1
inactive: all assays above
